From PubChem BioAssay
The source made the active and inactive calls.

Legend:
[1] = system: PRMT1 (protein arginine N-methyltransferase 1); experiment: small molecules binding arginine methyltransferase PRMT1 – biochemical, small-molecule microarray, 635 nm fluorescence, primary screen (AID 1088); conditions: higher = more signal;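 also: binding of Prmt1 protein to compounds spotted on small-molecule microarray slides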
[2] = growth effects on S. cerevisiae YJM789 – YJM789 clinical isolate, OD600, 24 h, basal, primary screen (AID 1089); conditions: higher = more signal, called active from +8 up or from −8 down;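 also: growth of clinical yeast isolate S. cerevisiae YJM 789 seeded 1000 cells per well; test concentration not given here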
[3] = S. pombe growth modifiers, basal conditions – strain 972, OD600, 24 h, no modulator, primary screen (AID 1090);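 also: basal condition with compound alone and no growth modifier present; test concentration not given here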; conditions: S. pombe 972 growth, higher = more signal, called active from +8 up or from −8 down
[4] = budding yeast growth modifiers under rapamycin – strain BY4716, OD600, 96 h, primary screen (AID 1091); also: test concentration not given here; conditions: S. cerevisiae BY4716 + rapamycin, higher = more signal, called active from +8 up or from −8 down
[5] = target: Torsin-1A-interacting protein 2 (Homo sapiens) (UniProt Q8NFQ8); experiment: small molecules binding lysate-expressed LULL1 – cell lysate, human LULL1 lysate, 635/667 nm fluorescence, primary screen (AID 1092); conditions: small-molecule microarray, hLULL1 lysate binding, 635 nm fluorescence; higher = more signal;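 also: probe is lysate of COS7 cells overexpressing human LULL1; score merges per-feature 667 nm fluorescence with signal-to-noise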
[6] = optical density change of DRC41 E. coli – strain DRC41, OD650, 24 h, E. coli filamentation project, primary screen (AID 1093);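 also: MC1000 strain lacking acrAB efflux and sulA so SOS filamentation is blocked; test concentration not given here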; conditions: E. coli DRC41 growth, higher = more signal, called active from +8 up or from −8 down
[7] = probe aLefty2 binding to arrayed compounds – biochemical, biotinylated probe, 635/667 nm fluorescence, primary screen (AID 1094); conditions: small-molecule microarray, higher = more signal;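 also: score merges spot fluorescence near 667 nm with spot signal-to-noise ratio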
[8] = system: Noggin (protein binding on small-molecule microarray); experiment: small molecules binding Noggin protein – biochemical, 635/667 nm fluorescence, primary screen (AID 1095); conditions: 635 nm fluorescence, higher = more signal;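 also: score merges 667 nm feature fluorescence with signal to noise over triplicate slides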
[9] = target: Neurogenic locus notch homolog protein 3 (Homo sapiens) (UniProt Q9UM47); experiment: small molecules binding NOTCH3 protein – biochemical, 635/667 nm fluorescence, primary screen (AID 1096); conditions: small-molecule microarray, 635 nm fluorescence, higher = more signal
[10] = probe aEGFR binding to arrayed compounds – biochemical, biotinylated probe, 635/667 nm fluorescence, primary screen (AID 1097); conditions: small-molecule microarray, higher = more signal;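 also: probe is a biotinylated anti-EGFR antibody binding compounds printed on slides; score combines fluorescence near 667 nm and signal to noise of each spot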
[11] = system: Plasmodium falciparum Sir2 (PF13_0152, Sir2A); experiment: Plasmodium falciparum Sir2A binding compounds – biochemical, small-molecule microarray, 635 nm fluorescence, primary screen (AID 1098); conditions: fluorescence 635 nm, higher = more signal;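 also: score merges spot fluorescence intensity with its signal-to-noise ratio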
[12] = probe aDKK1 binding to arrayed compounds – biochemical, biotinylated probe, 635/667 nm fluorescence, primary screen (AID 1099); conditions: small-molecule microarray, higher = more signal;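 also: score merges 667nm spot fluorescence with signal to noise across triplicate slides; reference of the scale not given here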
[13] = probe aCHRDL2 binding to arrayed compounds – biochemical, biotinylated probe, 635/667 nm fluorescence, primary screen (AID 1100); conditions: small-molecule microarray, higher = more signal
[14] = change in splice reporter luminescence, either direction, cell-based, HEK293, spliceosome inhibition project, primary screen (AID 1101); conditions: HEK293 splicing luciferase reporter, 24 h, higher = more signal, called active from +8 up or from −8 down;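 also: HEK293 cells carrying a splicing-competent luciferase reporter gene; test concentration not given here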
[15] = target: Fibroblast growth factor 10 (Homo sapiens) (UniProt O15520); experiment: compounds binding fibroblast growth factor 10 – biochemical, small-molecule microarray, 635 nm fluorescence, primary screen (AID 1102); conditions: FGF10 binding, fluorescence 635 nm, higher = more signal
[16] = system: glycogen synthase kinase-3 (GSK3A per assay name; protocol says GSK3B); experiment: compounds binding glycogen synthase kinase-3 – biochemical, small-molecule microarray, 635 nm fluorescence, GSK3A, primary screen (AID 1103); conditions: fluorescence 635 nm, higher = more signal; also: the record names both GSK3A and GSK3B
[17] = target: Epidermal growth factor receptor (Homo sapiens) (UniProt P00533); experiment: compounds binding epidermal growth factor receptor – biochemical, small-molecule microarray, 635 nm fluorescence, primary screen (AID 1104); conditions: EGFR binding, higher = more signal;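 also: score merges 667 nm emission intensity with spot signal to noise over triplicate slides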
[18] = target: Follistatin-related protein 3 (Homo sapiens) (UniProt O95633); experiment: compounds binding follistatin-related protein 3 – biochemical, small-molecule microarray, 635 nm fluorescence, primary screen (AID 1105); conditions: FSTL3 binding, higher = more signal;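 also: score merges emission near 667 nm and signal to noise per printed spot across three slides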
[19] = target: Dickkopf-related protein 1 (Homo sapiens) (UniProt O94907); experiment: small molecules binding DKK1 protein – biochemical, small-molecule microarray, 635 nm fluorescence scan, primary screen (AID 1106); conditions: higher = more signal;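 also: score merges emission near 667 nm with signal to noise over three replicate slides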
[20] = system: Inhibin beta A chain (activin A); experiment: small molecules binding activin A – biochemical, small-molecule microarray, 635 nm fluorescence scan, primary screen (AID 1107); conditions: INHBA, higher = more signal;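 also: mouse activin A protein probed at 4.33 µg/mL on printed slides; score merges bound-protein fluorescence near 667 nm with spot signal-to-noise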

Follistatin-related protein 3 (Homo sapiens), sequence (O95633 whole entry, looked up): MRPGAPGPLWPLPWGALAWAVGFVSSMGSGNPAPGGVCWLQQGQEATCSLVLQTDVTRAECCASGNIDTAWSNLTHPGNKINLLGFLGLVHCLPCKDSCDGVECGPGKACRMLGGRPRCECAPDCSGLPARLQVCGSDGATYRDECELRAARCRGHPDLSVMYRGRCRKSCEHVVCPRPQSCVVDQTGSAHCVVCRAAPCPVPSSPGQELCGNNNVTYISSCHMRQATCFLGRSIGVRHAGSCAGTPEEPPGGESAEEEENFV
Torsin-1A-interacting protein 2 (Homo sapiens), sequence (Q8NFQ8 whole entry, looked up): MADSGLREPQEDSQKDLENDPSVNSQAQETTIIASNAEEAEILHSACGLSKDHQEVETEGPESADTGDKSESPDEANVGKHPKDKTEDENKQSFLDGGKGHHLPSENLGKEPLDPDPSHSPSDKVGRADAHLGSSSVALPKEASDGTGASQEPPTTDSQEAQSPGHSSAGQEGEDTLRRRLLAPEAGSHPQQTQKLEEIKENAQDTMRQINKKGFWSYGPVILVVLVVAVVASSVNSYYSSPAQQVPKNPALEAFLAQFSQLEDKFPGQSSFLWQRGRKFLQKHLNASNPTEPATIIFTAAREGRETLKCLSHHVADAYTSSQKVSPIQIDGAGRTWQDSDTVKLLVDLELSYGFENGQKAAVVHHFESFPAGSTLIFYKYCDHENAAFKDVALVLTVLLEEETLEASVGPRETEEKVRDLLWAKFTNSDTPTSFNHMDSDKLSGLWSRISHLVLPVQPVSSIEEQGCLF
Fibroblast growth factor 10 (Homo sapiens), sequence (O15520 whole entry, looked up): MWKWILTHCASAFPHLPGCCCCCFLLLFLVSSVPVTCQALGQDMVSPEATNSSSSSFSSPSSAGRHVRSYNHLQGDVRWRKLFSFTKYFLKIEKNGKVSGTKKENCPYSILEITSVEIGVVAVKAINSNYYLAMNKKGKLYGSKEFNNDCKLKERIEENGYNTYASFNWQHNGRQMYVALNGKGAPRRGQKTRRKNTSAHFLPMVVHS
Neurogenic locus notch homolog protein 3 (Homo sapiens), sequence (Q9UM47 whole entry, looked up): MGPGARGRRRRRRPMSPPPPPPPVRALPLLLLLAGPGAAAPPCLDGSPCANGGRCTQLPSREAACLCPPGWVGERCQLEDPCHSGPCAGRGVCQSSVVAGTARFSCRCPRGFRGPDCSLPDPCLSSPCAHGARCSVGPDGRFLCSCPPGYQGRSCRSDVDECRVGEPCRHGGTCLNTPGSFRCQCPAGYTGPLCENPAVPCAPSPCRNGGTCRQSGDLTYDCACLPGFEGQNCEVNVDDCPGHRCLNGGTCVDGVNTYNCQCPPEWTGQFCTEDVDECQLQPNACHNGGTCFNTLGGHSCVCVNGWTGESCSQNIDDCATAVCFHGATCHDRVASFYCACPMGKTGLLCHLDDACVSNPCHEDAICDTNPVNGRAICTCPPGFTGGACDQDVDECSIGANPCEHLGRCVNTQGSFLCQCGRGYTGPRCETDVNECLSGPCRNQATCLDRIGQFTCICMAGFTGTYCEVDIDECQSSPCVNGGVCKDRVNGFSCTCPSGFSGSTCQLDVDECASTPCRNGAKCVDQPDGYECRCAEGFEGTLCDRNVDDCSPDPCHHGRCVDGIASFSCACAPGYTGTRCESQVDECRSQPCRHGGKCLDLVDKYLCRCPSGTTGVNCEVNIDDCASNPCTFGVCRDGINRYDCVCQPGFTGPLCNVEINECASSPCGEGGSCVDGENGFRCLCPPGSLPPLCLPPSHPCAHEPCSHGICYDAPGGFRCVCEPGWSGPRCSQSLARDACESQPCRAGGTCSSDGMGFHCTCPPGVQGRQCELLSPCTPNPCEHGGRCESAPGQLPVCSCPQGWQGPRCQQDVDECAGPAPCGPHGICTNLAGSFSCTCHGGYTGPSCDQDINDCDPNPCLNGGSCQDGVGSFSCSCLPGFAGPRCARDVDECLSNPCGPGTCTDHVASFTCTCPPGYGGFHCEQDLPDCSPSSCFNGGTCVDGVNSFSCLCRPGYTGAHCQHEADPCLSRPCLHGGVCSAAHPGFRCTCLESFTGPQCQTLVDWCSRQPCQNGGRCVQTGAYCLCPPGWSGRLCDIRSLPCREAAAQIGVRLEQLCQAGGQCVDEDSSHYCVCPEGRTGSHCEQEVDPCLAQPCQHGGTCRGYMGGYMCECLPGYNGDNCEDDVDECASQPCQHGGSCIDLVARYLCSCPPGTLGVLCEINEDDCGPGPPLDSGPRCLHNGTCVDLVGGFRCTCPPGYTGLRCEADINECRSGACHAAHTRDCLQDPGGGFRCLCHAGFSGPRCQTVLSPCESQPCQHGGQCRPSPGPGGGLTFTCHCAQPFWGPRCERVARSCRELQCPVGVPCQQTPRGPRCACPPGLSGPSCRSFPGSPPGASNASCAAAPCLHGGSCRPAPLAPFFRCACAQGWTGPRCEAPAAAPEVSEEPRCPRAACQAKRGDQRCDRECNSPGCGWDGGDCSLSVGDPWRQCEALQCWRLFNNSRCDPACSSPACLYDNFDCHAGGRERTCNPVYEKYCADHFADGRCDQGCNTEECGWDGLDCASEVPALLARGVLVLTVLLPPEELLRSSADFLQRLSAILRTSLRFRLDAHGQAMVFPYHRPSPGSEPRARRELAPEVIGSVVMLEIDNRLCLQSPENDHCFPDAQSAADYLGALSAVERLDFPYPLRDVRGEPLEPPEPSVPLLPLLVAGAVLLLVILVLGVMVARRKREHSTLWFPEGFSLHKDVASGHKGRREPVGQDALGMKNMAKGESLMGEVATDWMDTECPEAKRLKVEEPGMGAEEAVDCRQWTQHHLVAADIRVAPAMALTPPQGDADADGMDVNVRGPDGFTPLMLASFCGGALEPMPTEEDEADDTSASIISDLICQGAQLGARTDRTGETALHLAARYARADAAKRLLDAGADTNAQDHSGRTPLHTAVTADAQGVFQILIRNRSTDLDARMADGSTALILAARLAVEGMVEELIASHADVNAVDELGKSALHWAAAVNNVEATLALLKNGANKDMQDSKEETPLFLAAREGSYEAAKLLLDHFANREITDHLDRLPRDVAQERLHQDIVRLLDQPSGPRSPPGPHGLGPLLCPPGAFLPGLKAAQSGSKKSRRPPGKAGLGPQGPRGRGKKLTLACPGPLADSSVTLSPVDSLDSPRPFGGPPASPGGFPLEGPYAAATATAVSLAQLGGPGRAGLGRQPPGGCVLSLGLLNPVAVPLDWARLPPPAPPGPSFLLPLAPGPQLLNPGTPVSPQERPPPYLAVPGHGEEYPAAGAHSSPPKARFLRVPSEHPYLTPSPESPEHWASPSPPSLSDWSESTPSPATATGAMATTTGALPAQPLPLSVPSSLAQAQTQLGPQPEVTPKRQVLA
Dickkopf-related protein 1 (Homo sapiens), sequence (O94907 whole entry, looked up): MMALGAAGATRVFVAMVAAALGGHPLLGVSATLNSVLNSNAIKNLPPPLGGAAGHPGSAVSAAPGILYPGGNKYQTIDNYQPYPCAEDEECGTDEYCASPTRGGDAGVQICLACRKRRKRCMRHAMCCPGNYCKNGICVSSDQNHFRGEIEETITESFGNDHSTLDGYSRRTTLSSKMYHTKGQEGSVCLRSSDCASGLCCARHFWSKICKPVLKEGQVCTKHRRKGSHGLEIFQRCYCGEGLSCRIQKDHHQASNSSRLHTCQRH
Epidermal growth factor receptor (Homo sapiens), sequence (P00533 whole entry, looked up): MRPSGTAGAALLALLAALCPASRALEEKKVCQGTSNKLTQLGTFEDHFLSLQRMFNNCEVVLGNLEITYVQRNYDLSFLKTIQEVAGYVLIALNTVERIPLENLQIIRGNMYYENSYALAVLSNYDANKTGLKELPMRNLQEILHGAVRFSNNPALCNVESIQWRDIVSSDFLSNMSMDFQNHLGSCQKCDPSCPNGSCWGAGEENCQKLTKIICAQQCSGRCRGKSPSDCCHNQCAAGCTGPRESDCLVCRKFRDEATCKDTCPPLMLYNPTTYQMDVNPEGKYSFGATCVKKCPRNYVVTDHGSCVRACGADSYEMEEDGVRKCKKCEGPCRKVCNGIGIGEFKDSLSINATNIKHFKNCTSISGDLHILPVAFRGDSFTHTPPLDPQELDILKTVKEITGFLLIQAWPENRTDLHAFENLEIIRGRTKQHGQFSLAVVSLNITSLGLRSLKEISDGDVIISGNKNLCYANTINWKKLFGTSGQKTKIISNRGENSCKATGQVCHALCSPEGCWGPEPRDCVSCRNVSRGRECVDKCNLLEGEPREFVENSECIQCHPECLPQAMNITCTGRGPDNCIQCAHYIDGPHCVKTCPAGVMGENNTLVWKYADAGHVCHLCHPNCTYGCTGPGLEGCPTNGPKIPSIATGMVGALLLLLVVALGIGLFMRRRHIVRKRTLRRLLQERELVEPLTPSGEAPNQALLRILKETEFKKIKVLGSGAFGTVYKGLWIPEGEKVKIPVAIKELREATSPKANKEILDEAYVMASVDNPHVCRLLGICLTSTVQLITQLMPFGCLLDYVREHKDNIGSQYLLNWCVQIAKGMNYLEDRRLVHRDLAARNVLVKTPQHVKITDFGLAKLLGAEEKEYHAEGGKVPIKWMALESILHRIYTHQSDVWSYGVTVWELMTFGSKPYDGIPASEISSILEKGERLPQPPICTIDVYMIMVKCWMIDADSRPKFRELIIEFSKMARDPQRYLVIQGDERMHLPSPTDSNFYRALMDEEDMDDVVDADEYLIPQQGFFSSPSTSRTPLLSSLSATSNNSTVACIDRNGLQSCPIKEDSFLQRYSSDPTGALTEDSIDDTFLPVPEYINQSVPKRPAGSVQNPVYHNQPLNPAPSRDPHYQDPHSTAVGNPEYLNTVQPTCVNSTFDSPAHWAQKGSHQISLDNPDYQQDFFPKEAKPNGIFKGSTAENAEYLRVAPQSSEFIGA

Structure (SMILES)	composite z-score [1]	z-score [2]	z-score [3]	z-score [4]	composite z-score [5]	z-score [6]	composite z-score [7]	composite z-score [8]	composite z-score [9]	composite z-score [10]	composite z-score [11]	composite z-score [12]	composite z-score [13]	z-score [14]	composite z-score [15]	composite z-score [16]	composite z-score [17]	composite z-score [18]	composite z-score [19]	composite z-score [20]
C=C(COC)/C(=C/C[C@@H](OC(=O)c1ccncc1)c1cccc(OCCO)c1)c1cc(C(=O)OC)ccc1OC	1.56	-25.3 (active)	-20.2 (active)	-4.36 (inactive)	0.512	0.625 (inactive)	-0.205	1.32	0.841	-0.0022	0.756	-0.183	-0.471	-0.651 (inactive)	1.62	1.2	0.29	0.902	0.167	0.997
C=CCOc1ccc([C@@H]2CC=C(C(=O)OCC)[C@H](c3cccc(Br)c3)N2S(=O)(=O)c2ccc(C)cc2)cc1	-0.227	-2.1 (inactive)	-0.493 (inactive)	0.196 (inactive)	0.652	-0.372 (inactive)	0.049	-0.351	-0.32	-0.0456	0.251	0.735	1.04	-0.776 (inactive)	0.248	-1.11	-0.0936	0.167	0.644	1.46
CC(C)[Si](C#C[Si](C(C)C)(C(C)C)C(C)C)(O[C@H](C)c1cn(Cc2cccc(Cl)c2)nn1)C(C)C	1.36	0.487 (inactive)	0.115 (inactive)	-0.318 (inactive)	1.04	2.18 (inactive)	-0.148	0.52	0.902	0.0192	0.259	-0.493	-0.578	-0.589 (inactive)	0.539	1.14	0.863	0.433	0.459	-0.33
C[C@]12C(=O)N(CCCO)[C@@H]3C(=O)N(c4ccc(Cl)cc4)CC=CC31O[C@@H]1/C=C\CCCOC(=O)C12 (stereo not given in full)	0.868	-1.65 (inactive)	-1.51 (inactive)	-0.488 (inactive)	3.16	-0.298 (inactive)	-0.262	-0.441	-0.123	-0.261	1.83	-0.275	0.62	0.158 (inactive)	-0.747	-1.07	-0.887	-0.538	-1.01	0.232
[N-]=[N+]=Nc1ccccc1C[C@]1(C(=O)NCCN2CCOCC2)N=C(c2ccc(OCCCO)cc2)O[C@H]1c1ccccc1N=[N+]=[N-]	1.55	-2.65 (inactive)	-4.92 (inactive)	-0.821 (inactive)	3.37	0.683 (inactive)	0.491	0.708	1.03	0.542	1.15	0.63	1.07	-1.41 (inactive)	1.47	1.29	0.472	1.2	0.418	1.18
C=CC[C@]1(C(=O)NCC(O)CO)N=C(c2ccc(OCCCO)cc2)O[C@H]1c1ccccc1N=[N+]=[N-] (stereo not given in full)	1.03	-0.285 (inactive)	-0.529 (inactive)	-0.325 (inactive)	3.31	0.346 (inactive)	0.406	-0.0496	-0.0588	-0.142	0.939	0.731	1.28	-0.789 (inactive)	0.258	-0.216	-0.0496	-0.291	-0.379	1.42
CCOC(=O)C[C@H]1[C@H](OC(=O)Cc2ccc3c(c2)OCO3)[C@@H](NC(=O)c2ccccc2)c2cc(OCCCO)ccc2N1C(=O)c1ccccc1	0.267	-0.0172 (inactive)	-0.462 (inactive)	0.205 (inactive)	1.27	1.48 (inactive)	-0.166	0.53	0.713	-0.125	-0.0111	-0.0126	-0.0843	-0.299 (inactive)	0.603	0.505	0.437	0.371	0.276	0.524
CC(C)CCC[C@@H](C)[C@H]1CC[C@@]2(C)C3=C(CC[C@]12C)[C@@]1(C)CC[C@H](OC(=O)c2ccc(N)cc2)C(C)(C)C1CC3 (stereo not given in full)	0.68	-1.77 (inactive)	-1 (inactive)	-0.246 (inactive)	-0.0362	2.78 (inactive)	-0.19	0.434	0.614	-0.0238	0.347	-0.285	-0.761	-0.925 (inactive)	0.331	0.833	0.614	0.587	1.4	-0.023
O=C1OCCC=C[C@H]2OC34C=CCN(Cn5nnc6ccccc65)C(=O)[C@H]3N(CCCCCO)C(=O)[C@@H]4C12 (stereo not given in full)	-0.285	-0.0057 (inactive)	-0.439 (inactive)	-0.506 (inactive)	1.43	0.141 (inactive)	-0.0674	-0.825	-0.135	-0.2	1.18	-0.181	0.311	0.227 (inactive)	-0.691	-0.368	-0.97	-1.09	-0.925	0.0469
